Publication PMC7862700, “An all-to-all approach to the identification of sequence-specific readers for epigenetic DNA modifications on cytosine”

Columns and labels:
Assay in all cases: DAPPL (digital affinity profiling via proximity ligation, sequencing); 10 mM Tris-HCl pH 7.5, 50 mM NaCl, 1 mM DTT, 4% glycerol, room temperature, 30 min; GST-TFs on glutathione beads, 16-mer random dsDNA library, 0.1% formaldehyde crosslink after washing; high values mean tight binding
[1] = biological target: T1, FLI1 (Homo sapiens, UniProt Q01543 1-452); settings: protein: recombinant; tags: N-terminal GST; dsDNA, one strand shown
T1 sequence: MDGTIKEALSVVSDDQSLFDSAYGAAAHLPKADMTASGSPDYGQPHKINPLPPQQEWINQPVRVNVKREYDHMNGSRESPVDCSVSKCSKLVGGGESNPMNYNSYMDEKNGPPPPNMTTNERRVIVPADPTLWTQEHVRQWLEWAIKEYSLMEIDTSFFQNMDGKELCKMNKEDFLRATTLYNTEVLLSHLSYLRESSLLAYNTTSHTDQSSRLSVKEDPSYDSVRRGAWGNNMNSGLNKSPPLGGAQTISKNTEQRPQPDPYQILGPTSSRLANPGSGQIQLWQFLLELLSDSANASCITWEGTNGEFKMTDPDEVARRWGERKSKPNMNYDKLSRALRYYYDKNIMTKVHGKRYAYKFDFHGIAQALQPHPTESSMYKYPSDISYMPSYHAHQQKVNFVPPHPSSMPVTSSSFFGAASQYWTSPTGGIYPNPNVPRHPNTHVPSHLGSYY
How it was run: (§1)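 In yeast, human transcription factors were expressed with a GST fusion, then pulled down on glutathione beads and given DNA barcodes. Pooled with a tag-only sample, they were exposed to 200 nmole of a 16-mer random double-stranded DNA library (Tris/NaCl/DTT/glycerol buffer, room temperature, 30 min), washed, crosslinked with 0.1% formaldehyde, proximity-ligated using BsaI/T4 ligase for 1 h at 37 °C, PCR-amplified and read on an Illumina NextSeq500. Each hexamer's frequency of reads for a factor, divided by the matching frequency for the tag-only sample, gives the binding signal.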

[2] = biological target: T2, ELK1 (Homo sapiens, UniProt P19419 1-428); settings: protein: recombinant; tags: N-terminal GST; dsDNA, one strand shown
T2 sequence: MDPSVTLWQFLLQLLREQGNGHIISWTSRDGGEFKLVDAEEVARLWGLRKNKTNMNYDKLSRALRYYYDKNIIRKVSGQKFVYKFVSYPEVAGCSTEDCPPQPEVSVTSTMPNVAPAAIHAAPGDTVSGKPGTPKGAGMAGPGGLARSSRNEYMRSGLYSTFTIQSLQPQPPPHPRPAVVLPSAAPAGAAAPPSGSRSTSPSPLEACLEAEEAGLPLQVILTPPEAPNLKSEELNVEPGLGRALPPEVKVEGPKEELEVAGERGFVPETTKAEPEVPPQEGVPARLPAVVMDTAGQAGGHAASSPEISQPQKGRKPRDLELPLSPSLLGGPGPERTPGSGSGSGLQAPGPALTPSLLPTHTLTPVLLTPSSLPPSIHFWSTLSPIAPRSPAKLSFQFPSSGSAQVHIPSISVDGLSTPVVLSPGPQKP
How it was run: as §1

[3] = biological target: T3, GABPA (Homo sapiens, UniProt Q06546 1-454); settings: protein: recombinant; tags: N-terminal GST; dsDNA, one strand shown
T3 sequence: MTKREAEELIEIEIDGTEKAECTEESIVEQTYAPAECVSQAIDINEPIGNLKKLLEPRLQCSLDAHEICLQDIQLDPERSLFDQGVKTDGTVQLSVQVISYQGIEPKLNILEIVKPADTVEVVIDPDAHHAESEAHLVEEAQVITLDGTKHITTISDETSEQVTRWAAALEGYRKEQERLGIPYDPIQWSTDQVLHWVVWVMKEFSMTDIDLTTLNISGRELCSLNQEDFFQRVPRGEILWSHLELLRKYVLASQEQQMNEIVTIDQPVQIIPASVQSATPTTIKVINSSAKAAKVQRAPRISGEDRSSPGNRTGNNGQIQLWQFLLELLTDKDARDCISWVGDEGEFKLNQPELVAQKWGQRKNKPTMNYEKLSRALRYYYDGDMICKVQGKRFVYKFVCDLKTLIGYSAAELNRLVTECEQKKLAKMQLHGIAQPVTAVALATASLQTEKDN
How it was run: as §1

[4] = biological target: T4, ERG (Homo sapiens, UniProt P11308 1-479); settings: protein: recombinant; tags: N-terminal GST; dsDNA, one strand shown
T4 sequence: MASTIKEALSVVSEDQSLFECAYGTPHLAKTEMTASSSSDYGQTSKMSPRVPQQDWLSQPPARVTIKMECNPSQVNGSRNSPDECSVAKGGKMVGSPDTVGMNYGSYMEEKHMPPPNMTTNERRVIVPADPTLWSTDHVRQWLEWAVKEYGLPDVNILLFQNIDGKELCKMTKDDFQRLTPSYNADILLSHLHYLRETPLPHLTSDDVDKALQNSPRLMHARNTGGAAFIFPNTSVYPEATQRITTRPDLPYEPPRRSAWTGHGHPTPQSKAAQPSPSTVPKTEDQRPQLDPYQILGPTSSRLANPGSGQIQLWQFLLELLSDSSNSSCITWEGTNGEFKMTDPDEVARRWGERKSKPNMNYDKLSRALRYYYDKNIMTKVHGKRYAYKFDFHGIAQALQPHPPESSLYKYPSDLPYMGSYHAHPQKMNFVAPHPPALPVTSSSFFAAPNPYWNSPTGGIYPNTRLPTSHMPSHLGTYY
How it was run: as §1

[5] = biological target: ELF1 (Homo sapiens, UniProt P32519 1-619); settings: protein: recombinant; tags: N-terminal GST; dsDNA, one strand shown
Sequence of ELF1 (P32519 whole entry): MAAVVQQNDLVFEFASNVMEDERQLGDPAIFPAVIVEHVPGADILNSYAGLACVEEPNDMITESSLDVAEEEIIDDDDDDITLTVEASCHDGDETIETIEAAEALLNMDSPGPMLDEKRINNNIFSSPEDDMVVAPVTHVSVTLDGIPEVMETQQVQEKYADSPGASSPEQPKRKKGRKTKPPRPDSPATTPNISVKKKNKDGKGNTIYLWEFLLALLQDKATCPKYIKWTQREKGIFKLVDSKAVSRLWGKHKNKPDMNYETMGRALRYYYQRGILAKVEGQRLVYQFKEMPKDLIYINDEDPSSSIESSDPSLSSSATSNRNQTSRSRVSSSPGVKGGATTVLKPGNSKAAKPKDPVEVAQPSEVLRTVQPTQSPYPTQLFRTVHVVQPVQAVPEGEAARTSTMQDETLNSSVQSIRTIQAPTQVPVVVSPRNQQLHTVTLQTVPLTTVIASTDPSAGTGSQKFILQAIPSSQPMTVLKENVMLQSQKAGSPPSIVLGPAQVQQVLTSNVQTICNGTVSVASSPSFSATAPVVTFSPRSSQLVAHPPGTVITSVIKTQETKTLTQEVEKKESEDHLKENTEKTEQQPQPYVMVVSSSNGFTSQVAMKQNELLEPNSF
How it was run: as §1

[6] = biological target: T5, EHF (Homo sapiens, UniProt Q9NZC4 1-300); settings: protein: recombinant; tags: N-terminal GST; dsDNA, one strand shown
T5 sequence: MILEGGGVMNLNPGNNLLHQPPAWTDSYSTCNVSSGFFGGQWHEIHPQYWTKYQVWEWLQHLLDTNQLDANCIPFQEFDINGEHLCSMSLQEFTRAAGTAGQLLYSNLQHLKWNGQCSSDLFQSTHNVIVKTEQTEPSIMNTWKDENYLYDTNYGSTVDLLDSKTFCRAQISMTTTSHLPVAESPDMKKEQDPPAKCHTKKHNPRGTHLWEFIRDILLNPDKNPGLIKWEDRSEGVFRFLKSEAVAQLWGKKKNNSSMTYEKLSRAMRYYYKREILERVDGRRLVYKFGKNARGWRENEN
How it was run: as §1

[7] = biological target: SPI1 (Homo sapiens, UniProt P17947 1-270); settings: protein: recombinant; tags: N-terminal GST; dsDNA, one strand shown
How it was run: as §1

[8] = biological target: SPIB (Homo sapiens, UniProt Q01892 1-262); settings: protein: recombinant; tags: N-terminal GST; dsDNA, one strand shown
Sequence of SPIB (Q01892 whole entry): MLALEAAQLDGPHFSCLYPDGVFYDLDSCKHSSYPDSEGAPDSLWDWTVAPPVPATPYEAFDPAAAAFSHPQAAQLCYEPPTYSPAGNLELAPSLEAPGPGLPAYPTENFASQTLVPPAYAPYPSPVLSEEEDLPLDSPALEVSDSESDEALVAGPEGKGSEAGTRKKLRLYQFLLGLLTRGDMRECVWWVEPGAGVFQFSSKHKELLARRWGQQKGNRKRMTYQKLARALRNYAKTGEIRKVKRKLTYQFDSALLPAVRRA
How it was run: as §1

[9] = biological target: T6, ELK3 (Homo sapiens, UniProt P41970 1-407); settings: protein: recombinant; tags: N-terminal GST; dsDNA, one strand shown
T6 sequence: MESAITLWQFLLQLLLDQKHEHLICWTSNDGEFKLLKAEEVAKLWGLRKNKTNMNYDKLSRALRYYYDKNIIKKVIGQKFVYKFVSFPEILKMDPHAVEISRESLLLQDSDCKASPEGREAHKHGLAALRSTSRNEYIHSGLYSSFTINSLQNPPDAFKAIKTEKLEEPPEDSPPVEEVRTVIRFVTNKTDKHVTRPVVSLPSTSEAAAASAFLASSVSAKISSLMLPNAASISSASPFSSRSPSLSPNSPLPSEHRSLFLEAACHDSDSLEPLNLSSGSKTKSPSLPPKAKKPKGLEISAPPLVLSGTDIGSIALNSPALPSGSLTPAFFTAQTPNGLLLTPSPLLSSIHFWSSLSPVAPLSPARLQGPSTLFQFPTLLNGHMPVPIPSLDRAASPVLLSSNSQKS
How it was run: as §1

[10] = biological target: T7, FEV (Homo sapiens, UniProt Q99581 1-238); settings: protein: recombinant; tags: N-terminal GST; dsDNA, one strand shown
T7 sequence: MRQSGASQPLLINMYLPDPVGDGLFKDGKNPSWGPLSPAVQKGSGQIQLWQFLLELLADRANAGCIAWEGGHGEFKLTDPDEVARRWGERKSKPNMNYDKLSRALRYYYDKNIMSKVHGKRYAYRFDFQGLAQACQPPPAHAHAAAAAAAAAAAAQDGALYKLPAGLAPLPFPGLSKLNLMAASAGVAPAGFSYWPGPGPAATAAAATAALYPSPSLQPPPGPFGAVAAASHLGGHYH
How it was run: as §1

[11] = biological target: ETV5 (Homo sapiens, UniProt P41161 1-510); settings: protein: recombinant; tags: N-terminal GST; dsDNA, one strand shown
Sequence of ETV5 (P41161 whole entry): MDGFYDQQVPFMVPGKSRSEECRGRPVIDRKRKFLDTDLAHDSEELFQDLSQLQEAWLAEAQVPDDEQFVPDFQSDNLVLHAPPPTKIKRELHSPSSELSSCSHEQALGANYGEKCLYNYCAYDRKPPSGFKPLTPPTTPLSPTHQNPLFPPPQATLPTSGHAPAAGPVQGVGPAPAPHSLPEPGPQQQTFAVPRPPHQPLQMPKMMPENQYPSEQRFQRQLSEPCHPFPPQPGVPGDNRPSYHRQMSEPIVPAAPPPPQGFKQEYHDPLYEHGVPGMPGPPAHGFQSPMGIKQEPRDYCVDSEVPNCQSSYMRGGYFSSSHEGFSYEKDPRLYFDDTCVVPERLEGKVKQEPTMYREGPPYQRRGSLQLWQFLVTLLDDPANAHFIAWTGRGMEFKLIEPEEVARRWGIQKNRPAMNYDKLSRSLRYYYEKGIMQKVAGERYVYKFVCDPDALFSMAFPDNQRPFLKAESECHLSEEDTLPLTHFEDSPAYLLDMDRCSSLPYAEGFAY
How it was run: as §1

[12] = biological target: HSF1 (Homo sapiens, UniProt Q00613 1-529); settings: protein: recombinant; tags: N-terminal GST; chain copies: 3; dsDNA, one strand shown
Sequence of HSF1 (Q00613 whole entry): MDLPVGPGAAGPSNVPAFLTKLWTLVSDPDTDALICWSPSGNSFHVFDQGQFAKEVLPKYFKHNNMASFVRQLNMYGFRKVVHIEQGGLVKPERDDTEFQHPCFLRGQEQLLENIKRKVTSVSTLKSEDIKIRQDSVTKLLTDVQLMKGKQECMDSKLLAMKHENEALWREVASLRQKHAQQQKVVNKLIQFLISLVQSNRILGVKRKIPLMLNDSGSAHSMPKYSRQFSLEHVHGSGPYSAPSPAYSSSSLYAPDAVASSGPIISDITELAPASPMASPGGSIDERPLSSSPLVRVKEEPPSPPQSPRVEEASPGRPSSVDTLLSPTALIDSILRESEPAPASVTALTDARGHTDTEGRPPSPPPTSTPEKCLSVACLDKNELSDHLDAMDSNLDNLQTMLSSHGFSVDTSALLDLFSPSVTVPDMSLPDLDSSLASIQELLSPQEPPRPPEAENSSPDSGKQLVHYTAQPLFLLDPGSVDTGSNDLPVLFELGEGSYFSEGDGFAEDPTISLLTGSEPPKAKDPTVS
How it was run: as §1

[13] = biological target: T8, SPIC (Homo sapiens, UniProt Q8N5J4 1-248); settings: protein: recombinant; tags: N-terminal GST; dsDNA, one strand shown
T8 sequence: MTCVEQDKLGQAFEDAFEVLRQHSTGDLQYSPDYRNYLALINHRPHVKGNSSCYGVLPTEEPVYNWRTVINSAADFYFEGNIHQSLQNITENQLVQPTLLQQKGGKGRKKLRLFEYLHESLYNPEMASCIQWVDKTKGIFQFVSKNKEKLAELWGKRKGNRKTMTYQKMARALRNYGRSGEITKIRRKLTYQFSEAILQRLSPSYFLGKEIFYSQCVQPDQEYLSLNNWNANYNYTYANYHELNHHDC
How it was run: as §1

[14] = biological target: ELF4 (Homo sapiens, UniProt Q99607 1-663); settings: protein: recombinant; tags: N-terminal GST; dsDNA, one strand shown
Sequence of ELF4 (Q99607 whole entry): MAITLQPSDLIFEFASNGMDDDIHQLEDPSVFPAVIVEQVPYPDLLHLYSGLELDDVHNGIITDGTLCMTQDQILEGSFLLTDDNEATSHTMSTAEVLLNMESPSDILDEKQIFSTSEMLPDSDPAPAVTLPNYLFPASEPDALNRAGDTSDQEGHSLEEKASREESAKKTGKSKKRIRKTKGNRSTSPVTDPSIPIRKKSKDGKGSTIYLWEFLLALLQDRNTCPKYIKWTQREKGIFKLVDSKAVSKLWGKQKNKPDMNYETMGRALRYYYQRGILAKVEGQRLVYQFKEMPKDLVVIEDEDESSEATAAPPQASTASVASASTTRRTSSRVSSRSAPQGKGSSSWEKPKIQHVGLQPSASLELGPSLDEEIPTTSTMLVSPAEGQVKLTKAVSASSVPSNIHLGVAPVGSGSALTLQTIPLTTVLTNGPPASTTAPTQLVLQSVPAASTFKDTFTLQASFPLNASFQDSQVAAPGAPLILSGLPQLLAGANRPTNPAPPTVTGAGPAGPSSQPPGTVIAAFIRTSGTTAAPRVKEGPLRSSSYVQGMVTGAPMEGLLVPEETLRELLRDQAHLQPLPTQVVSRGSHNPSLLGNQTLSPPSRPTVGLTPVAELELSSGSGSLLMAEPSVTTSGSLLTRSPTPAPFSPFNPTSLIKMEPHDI
How it was run: as §1

[15] = biological target: T9, ELK4 (Homo sapiens, UniProt P28324-2 1-405); settings: protein: recombinant; tags: N-terminal GST; dsDNA, one strand shown
T9 sequence: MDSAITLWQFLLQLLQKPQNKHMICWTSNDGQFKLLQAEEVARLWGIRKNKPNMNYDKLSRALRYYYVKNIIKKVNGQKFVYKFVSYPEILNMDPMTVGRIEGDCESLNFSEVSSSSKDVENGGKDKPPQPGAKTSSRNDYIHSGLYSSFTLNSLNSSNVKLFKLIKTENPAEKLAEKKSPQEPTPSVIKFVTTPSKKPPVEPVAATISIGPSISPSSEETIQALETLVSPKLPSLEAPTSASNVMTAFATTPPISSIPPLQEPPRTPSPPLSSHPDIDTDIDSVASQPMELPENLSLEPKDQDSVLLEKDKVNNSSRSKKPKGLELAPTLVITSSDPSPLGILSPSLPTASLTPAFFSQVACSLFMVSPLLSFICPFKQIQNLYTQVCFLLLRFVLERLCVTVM
How it was run: as §1

[16] = biological target: T10, ETV2 (Homo sapiens, UniProt O00321 1-342); settings: protein: recombinant; tags: N-terminal GST; dsDNA, one strand shown
T10 sequence: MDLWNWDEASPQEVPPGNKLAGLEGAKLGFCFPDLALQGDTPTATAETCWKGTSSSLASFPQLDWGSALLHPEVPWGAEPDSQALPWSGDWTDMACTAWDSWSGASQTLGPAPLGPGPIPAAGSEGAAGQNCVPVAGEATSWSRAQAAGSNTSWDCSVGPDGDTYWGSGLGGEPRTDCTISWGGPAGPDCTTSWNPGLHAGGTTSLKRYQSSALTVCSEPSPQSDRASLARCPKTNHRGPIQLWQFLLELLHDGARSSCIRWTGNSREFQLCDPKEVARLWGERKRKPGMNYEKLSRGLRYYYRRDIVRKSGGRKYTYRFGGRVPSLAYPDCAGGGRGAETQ
How it was run: as §1

[17] = biological target: T11, ELF3 (Homo sapiens, UniProt P78545 1-371); settings: protein: recombinant; tags: N-terminal GST; dsDNA, one strand shown
T11 sequence: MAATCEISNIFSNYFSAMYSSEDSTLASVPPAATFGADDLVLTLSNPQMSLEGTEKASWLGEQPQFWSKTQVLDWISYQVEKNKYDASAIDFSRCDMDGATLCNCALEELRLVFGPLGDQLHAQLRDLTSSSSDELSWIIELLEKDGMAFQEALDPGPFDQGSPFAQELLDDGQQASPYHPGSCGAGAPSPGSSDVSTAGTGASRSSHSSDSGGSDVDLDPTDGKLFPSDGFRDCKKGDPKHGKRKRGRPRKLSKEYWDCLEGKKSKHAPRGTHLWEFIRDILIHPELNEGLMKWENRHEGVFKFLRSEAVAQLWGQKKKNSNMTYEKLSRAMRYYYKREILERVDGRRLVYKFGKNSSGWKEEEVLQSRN
How it was run: as §1

[18] = biological target: CRX (Homo sapiens, UniProt O43186 1-299); settings: protein: recombinant; tags: N-terminal GST; dsDNA, one strand shown
Sequence of CRX (O43186 whole entry): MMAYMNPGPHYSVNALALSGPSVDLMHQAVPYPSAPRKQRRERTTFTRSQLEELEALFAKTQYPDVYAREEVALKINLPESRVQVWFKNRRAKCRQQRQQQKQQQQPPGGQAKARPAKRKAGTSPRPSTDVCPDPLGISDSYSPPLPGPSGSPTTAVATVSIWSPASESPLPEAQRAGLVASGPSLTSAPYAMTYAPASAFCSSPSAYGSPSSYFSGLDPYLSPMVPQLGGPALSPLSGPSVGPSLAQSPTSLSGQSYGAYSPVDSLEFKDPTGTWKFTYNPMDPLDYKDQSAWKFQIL
How it was run: as §1

[19] = biological target: ETV1 (Homo sapiens, UniProt P50549 1-477); settings: protein: recombinant; tags: N-terminal GST; dsDNA, one strand shown
Sequence of ETV1 (P50549 whole entry): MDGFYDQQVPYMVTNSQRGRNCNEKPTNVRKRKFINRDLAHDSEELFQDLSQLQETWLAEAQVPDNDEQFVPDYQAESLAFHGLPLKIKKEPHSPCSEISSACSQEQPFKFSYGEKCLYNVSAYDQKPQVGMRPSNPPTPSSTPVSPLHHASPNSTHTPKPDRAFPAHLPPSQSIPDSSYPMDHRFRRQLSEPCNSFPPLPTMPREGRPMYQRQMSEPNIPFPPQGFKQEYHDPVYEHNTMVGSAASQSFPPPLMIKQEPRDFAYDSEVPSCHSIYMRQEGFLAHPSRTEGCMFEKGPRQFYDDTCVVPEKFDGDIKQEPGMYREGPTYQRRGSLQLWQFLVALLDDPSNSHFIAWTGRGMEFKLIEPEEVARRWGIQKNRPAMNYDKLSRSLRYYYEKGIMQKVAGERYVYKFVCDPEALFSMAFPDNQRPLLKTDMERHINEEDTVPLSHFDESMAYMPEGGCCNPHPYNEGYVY
How it was run: as §1

For ATACAT, the binding signal [1] was 1.31 fold enrichment (6-mer frequency, TF over GST control), the binding signal [2] was 1.15 fold enrichment (6-mer frequency, TF over GST control) and the binding signal [3] was 1.25 fold enrichment (6-mer frequency, TF over GST control). The binding signal [4] was 1.34 fold enrichment (6-mer frequency, TF over GST control), the binding signal [5] was 1.24 fold enrichment (6-mer frequency, TF over GST control) and the binding signal [6] was 1.21 fold enrichment (6-mer frequency, TF over GST control). For the same sequence, the binding signal [7] was 1.2 fold enrichment (6-mer frequency, TF over GST control), the binding signal [8] was 1.26 fold enrichment (6-mer frequency, TF over GST control) and the binding signal [9] was 1.32 fold enrichment (6-mer frequency, TF over GST control). For the same sequence, the binding signal [10] was 1.29 fold enrichment (6-mer frequency, TF over GST control), the binding signal [11] was 1.23 fold enrichment (6-mer frequency, TF over GST control) and the binding signal [12] was 1.01 fold enrichment (6-mer frequency, TF over GST control). The binding signal [13] was 1.15 fold enrichment (6-mer frequency, TF over GST control), the binding signal [14] was 1.33 fold enrichment (6-mer frequency, TF over GST control) and the binding signal [15] was 1.31 fold enrichment (6-mer frequency, TF over GST control). For the same sequence, the binding signal [16] was 1.33 fold enrichment (6-mer frequency, TF over GST control), the binding signal [17] was 1.15 fold enrichment (6-mer frequency, TF over GST control) and the binding signal [18] was 1.06 fold enrichment (6-mer frequency, TF over GST control). For the same sequence, the binding signal [19] was 1.33 fold enrichment (6-mer frequency, TF over GST control).
